Consider 54 compounds from ChEMBL document CHEMBL4513216, “Probing the Open Global Health Chemical Diversity Library for Multistage-Active Starting Points for Next-Generation Antimalarials” (ACS Infect Dis, 2020).

Hit rate of the full screen: of about 69,000 compounds, about 8,600 (12%) showed an effect of 50% or more. The entries come from a sample that favours strong results as a whole.

The test deals with Plasmodium berghei. The test can be described thus: Screen against P. berghei liver stage (PbLuc), transformed with Luciferase, at 10uM. The format is functional, HepG2. The following applies: tested at 10 uM.
Turning to `CCN1CCC2(CC1)CC(NCc1cccc(C)n1)c1ccccc1O2` (centres undefined), the INHIBITION is listed as -4.88%.

For the compound `COC(=O)c1ccc(N2CCN(C(=O)c3ccc(=O)n(C)c3)CC2)cc1`, the INHIBITION stood at 36.9%.

With `CCOc1ccccc1CC(=O)N1CCCC(c2ncc[nH]2)C1` (centres undefined), the INHIBITION is listed as 19.7%.

`c1nc(N2CCCC(Cn3cncn3)C2)c2sccc2n1` (centres undefined): the INHIBITION is listed as 85.4%.

For `CC(=O)N(Cc1ccc(NCc2cnn(C(C)(C)C)c2)cc1)C(C)C`, the INHIBITION was 38.5%.

`COc1cccc(C2CCN2C(=O)c2cnccn2)c1` (centres undefined): the INHIBITION amounted to -3.81%.

Turning to `O=C1CC2(CCN(CC3CC3)C2)CN1c1cccc(F)c1` (centres undefined), the INHIBITION is reported as -6.02%.

For `COc1ccc(C2(C(=O)N3C[C@@H](C(=O)O)[C@H](C(C)C)C3)CC2)cc1`, the INHIBITION was determined as -17.3%.

On to `CC(C)NC(=O)Nc1ccc(CNCc2cccc(C#N)c2)cc1`, for which the INHIBITION worked out at 43.7%.

`CCn1ncc(S(=O)(=O)NC(C)c2cc(OC)ccc2OC)c1C` (centres undefined): the INHIBITION was 32.3%.

Take `CC(C)CNS(=O)(=O)c1ccc(C(=O)N(C)CCc2cn[nH]c2)cc1`: the INHIBITION came out at -12.4%.

`CNC(=O)CC1CCN(Cc2nc(-c3cccc(Cl)c3)oc2C)CC1`: the INHIBITION was 13.5%.

As to `Cc1[nH]c2c(C)cccc2c1CC(=O)N(C)CCN(C)C`, the INHIBITION is given as 34.15%.

Consider `Cn1cc(C(O)CNC(=O)Nc2cc(F)ccc2-n2cccn2)cn1` (centres undefined), for which the INHIBITION was 23.4%.

In the case of `CC(C)n1nc(O)c2c1NC(=O)CSC2c1cnn(C)c1` (centres undefined), the INHIBITION is 9.36%.

Regarding `COc1cc(-n2cccc2)c(Cl)cc1C(N)=O`, the INHIBITION stood at -90.8%.

As to `CNC(=O)CN1CCC(OCC2CCCO2)CC1` (centres undefined), the INHIBITION was 32.9%.

For the compound `CC(C)CNC(=O)N1C[C@@H]2C[C@H](C(=O)NCc3ccccc3)[C@H](C1)O2`, the INHIBITION was -7.2%.

`OCCn1cc(CN2CCN(CCOc3cccc(F)c3)CC2)cn1`: the INHIBITION is listed as 33.95%.

As for `CC(NCC1=Cc2cc(Cl)ccc2OC1)c1nnc2n1CCCC2` (centres undefined), the INHIBITION came to 0.139%.

As for `Cc1n[nH]c(SCC(=O)NC(c2ccncc2)C(C)C)n1` (centres undefined), the INHIBITION came out at 50.1%.

As for `COCCN1CCc2ccccc2NCCC1=O`, the INHIBITION is on record as 16.9%.

As for `CCc1nc2n(n1)CC(NCc1noc(-c3ccc(C)cc3)n1)CC2` (centres undefined), the INHIBITION was 31.9%.

For `Cc1ccc(N2CCN(C(=O)C3CN(C)C(=O)N3)CC2=O)cc1` (centres undefined), the INHIBITION is recorded as 17.8%.

Take `CC(=O)Nc1ccc(SCC(=O)NCC2CCCO2)nn1` (centres undefined): the INHIBITION worked out at -4.83%.

For the compound `COc1cc(OC)cc(C(=O)NCC(c2cccn2C)N2CCCC2)c1` (centres undefined), the INHIBITION was found to be 28.4%.

Regarding `CN(Cc1nnc(C2CCC2)o1)C(C(N)=O)c1cccc(F)c1` (centres undefined), the INHIBITION is recorded as 12.7%.

Regarding `CN(c1cccnn1)C1CCN(C(=O)c2n[nH]c3c2CCC3)CC1`, the INHIBITION was found to be -16.7%.

For the compound `Cc1ccc(CN2CCOCC3(CCN(Cc4cccs4)C3)C2)o1` (centres undefined), the INHIBITION was determined as -34%.

Take `CN(Cc1cccnc1)C1CC2(CCN(C(=O)c3ccnnc3)CC2)C1`: the INHIBITION was 53.9%.

In the case of `CCN1CC2(CCN(C(=O)c3nc4cc(C)ccn4c3F)CC2)CC1=O`, the INHIBITION came out at 7.65%.

On to `CC(C)CN1CCC2(C=C(C(=O)NC3CC3)c3ccccc32)CC1`, for which the INHIBITION was found to be 27.2%.

As to `CCNc1ncc(C(=O)NCCc2csc(-c3ncccn3)n2)cn1`, the INHIBITION worked out at 56.6%.

Take `O=C(C1CCC2(CCN(CC3CCOCC3)CC2)O1)N1CCCC1` (centres undefined): the INHIBITION was 1.34%.

For the compound `Cc1cc(C)n(CC2CN(Cc3nc(C)c(C)o3)CCO2)n1` (centres undefined), the INHIBITION is on record as -47.6%.

As to `COCCNC(=O)C1CN(Cc2cccnc2)Cc2ccnn2C1` (centres undefined), the INHIBITION is given as 35.7%.

Consider `CC(=O)c1c(C)nn(CC(=O)N2CCCC2c2ccc(C(N)=O)s2)c1C` (centres undefined), for which the INHIBITION came to 65.7%.

Consider `COc1cccc2cc(CNC(=O)N3CCOC(C)(C)C3)oc12`, for which the INHIBITION worked out at 33.8%.

On to `O=S(=O)(Cc1ccccc1F)NCCN1CCOCC1`, for which the INHIBITION is listed as -11.9%.

In the case of `CC(NCC(=O)N1CCc2sccc2C1)c1ccccc1F` (centres undefined), the INHIBITION worked out at 14.9%.

Take `Cc1cc2ncc(CN(C)C)c(C3CCN(C)CC3)n2n1`: the INHIBITION stood at 16.771%.

Turning to `N#Cc1c(F)cccc1Nc1cnn(CC(N)=O)c1`, the INHIBITION amounted to 65.4%.

For `Cc1ccccc1-c1noc(CN2CCc3nn(C)c(=O)cc3C2)n1`, the INHIBITION is given as 7.08%.

Turning to `CCn1nc2c(cc1=O)CN(c1ncnc3sccc13)CC2`, the INHIBITION was 79.9%.

Regarding `N#Cc1ccc(N2CCC3(CC2)CC(OCc2cccnc2)CO3)cc1` (centres undefined), the INHIBITION stood at 58.5%.

Consider `CC(NC(=O)NCC1(c2ccc(F)cc2)CC1)c1nncn1C` (centres undefined), for which the INHIBITION came to 31.9%.

For `Cc1nn(Cc2ccccc2)c(C)c1CNC1CCc2ncnn2C1` (centres undefined), the INHIBITION was -10.1%.

Consider `CC(=O)N1C[C@H]2CCCN(Cc3ccc(C)o3)[C@H]2C1`, for which the INHIBITION is given as -3.58%.

For `CCn1cnnc1CNC(=O)NC(c1cccs1)C1CCCC1` (centres undefined), the INHIBITION is recorded as -9.76%.

As to `Cc1nn(C)c2nc(N3CCCCC3c3ccc(F)cc3)sc12` (centres undefined), the INHIBITION is listed as -11.6%.

Take `CCN1CC2(CCN(C(=O)C(C)Oc3ccc(F)cc3F)CC2)OC1=O` (centres undefined): the INHIBITION is 52.5%.

`O=S(=O)(CCN1CCCCC1Cn1cccn1)c1ccccc1` (centres undefined): the INHIBITION is reported as 25.8%.

As for `O=C(O)c1nnn(-c2ccc(OC(F)(F)F)cc2)c1-c1ccncc1`, the INHIBITION was -22.1%.

As for `O=C(Cc1c(F)cccc1Cl)NC1CCCCNC1=O` (centres undefined), the INHIBITION is reported as -1.85%.
